Results reported in PubChem BioAssay (EPA / NIEHS).
Where “and” joins values, the source holds several entries; their conditions need not be identical. Equal values may be shown once. Results filed as inconclusive are left out. Some compounds were tested as several samples or in several runs, with calls that do not always agree. Calls of active or inactive are those of the source. How the source made its calls, unless noted: active means hit-call score of the fitted dose curve at least 0.9, where 1 is the maximum; inactive means score below 0.9.

Columns and labels:
[1] = molecular target: Bile acid receptor (Homo sapiens) (UniProt Q96RI1); test: OT_FXR_FXRSRC1_1440: Odyssey Thera (OT) 24-hour HEK293T Protein-Complementation Assay for Farnesoid X receptor/SRC-1 Co-activator (AID 2283384; active means hit-call score of the fitted dose curve at least 0.9, where 1 is the maximum)
Chain of Bile acid receptor (Homo sapiens) (Q96RI1 whole entry, looked up, the tested form may be a part): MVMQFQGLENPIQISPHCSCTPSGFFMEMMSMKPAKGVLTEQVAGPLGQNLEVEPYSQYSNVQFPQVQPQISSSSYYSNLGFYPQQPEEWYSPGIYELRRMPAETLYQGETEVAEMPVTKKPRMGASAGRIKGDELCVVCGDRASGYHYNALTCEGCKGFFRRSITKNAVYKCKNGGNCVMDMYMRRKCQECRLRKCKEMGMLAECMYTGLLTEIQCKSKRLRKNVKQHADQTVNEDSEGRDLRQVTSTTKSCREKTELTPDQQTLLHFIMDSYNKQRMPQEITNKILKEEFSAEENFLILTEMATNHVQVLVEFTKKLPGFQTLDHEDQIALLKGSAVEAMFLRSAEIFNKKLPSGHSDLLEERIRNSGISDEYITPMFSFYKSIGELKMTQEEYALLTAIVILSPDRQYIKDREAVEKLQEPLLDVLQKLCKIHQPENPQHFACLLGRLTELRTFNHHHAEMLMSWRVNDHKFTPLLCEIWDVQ
Procedure, shortened: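 Protein-fragment complementation: FXR and SRC-1 fused to reporter fragments that reassemble on interaction, read by fluorescence intensity. Human HEK293T cells measured 24 h post-dose; positive-direction fit versus DMSO.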

[2] = molecular target: Peroxisome proliferator-activated receptor gamma (Homo sapiens) (UniProt P37231); test: OT_PPARg_PPARgSRC1_0480: Odyssey Thera (OT) 8-hour Protein-Complementation Assay for Peroxisome Proliferator-activated Receptor Gamma / SRC-1 Co-activator (AID 2283387; active means hit-call score of the fitted dose curve at least 0.9, where 1 is the maximum;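 further: nuclear to cytoplasmic split Venus YFP fluorescence ratio reporting PPARg SRC-1 interaction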)
Chain of Peroxisome proliferator-activated receptor gamma (Homo sapiens) (P37231 whole entry, looked up, the tested form may be a part): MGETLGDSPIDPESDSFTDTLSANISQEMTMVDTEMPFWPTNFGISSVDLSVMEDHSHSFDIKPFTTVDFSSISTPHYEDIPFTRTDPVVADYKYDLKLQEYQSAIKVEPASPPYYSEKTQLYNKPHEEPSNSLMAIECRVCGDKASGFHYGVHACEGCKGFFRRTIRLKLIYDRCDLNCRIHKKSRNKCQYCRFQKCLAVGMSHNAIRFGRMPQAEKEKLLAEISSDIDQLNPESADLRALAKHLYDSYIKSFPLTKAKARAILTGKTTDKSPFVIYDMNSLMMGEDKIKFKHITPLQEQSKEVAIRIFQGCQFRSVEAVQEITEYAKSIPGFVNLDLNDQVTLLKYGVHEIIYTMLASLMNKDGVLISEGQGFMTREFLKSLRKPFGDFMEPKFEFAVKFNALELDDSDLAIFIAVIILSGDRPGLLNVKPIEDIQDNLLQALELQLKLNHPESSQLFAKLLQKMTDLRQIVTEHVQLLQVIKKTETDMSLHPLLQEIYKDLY
Procedure, shortened: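 Protein-fragment complementation of split Venus YFP reports PPARg/SRC-1 interaction in HEK293T (transfected 48 h before treatment), exposed 8 h. Readout: N/C fluorescence ratio at 488 nm from imaging, Draq5 for segmentation, positive fit relative to DMSO.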

[3] = molecular target: Peroxisome proliferator-activated receptor gamma (Homo sapiens) (UniProt P37231); test: OT_PPARg_PPARgSRC1_1440: Odyssey Thera (OT) 24-hour Protein-Complementation Assay for Peroxisome Proliferator-activated Receptor Gamma/ SRC-1 Co-activator (AID 2283388; active means hit-call score of the fitted dose curve at least 0.9, where 1 is the maximum;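 further: nuclear to cytoplasmic ratio of reconstituted Venus YFP fluorescence in fixed imaged cells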)
Procedure, shortened: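 Readout is the 488 nm N/C fluorescence ratio from fixed, Draq5-stained HEK293T cells after 24 h compound exposure. Cells carried transiently transfected PPARg and SRC-1 fused to Venus fragments, transfected 48 h before treatment.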

[4] = read-out: Fatty acid synthase (Homo sapiens) (UniProt P49327); test: LTEA_HepaRG_FASN: Life Technologies and Expression Analysis (LTEA) Assay for Fatty Acid Synthase (FASN) using HepaRG (AID 2283448); settings: mRNA level, 48 h; actives raise or lower the signal
Procedure, shortened: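 FASN transcript measured by TaqMan qRT-PCR, normalised to three housekeeping genes, after 48 h chemical exposure of HepaRG cells. Eight-point half-log series from 100 uM in 0.5% DMSO, duplicates; gain or loss fitted against vehicle.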

[5] = read-out: Cyclin Dependent Kinase Inhibitor 1A (CDKN1A), CDKN1A (gene 1026); test: LTEA_HepaRG_CDKN1A: Life Technologies and Expression Analysis (LTEA) Assay for Cyclin Dependent Kinase Inhibitor 1A (CDKN1A) using HepaRG (AID 2283450); settings: mRNA level, 48 h; actives raise or lower the signal
Procedure, shortened: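 Expression quantified by Fluidigm qRT-PCR with ACTB, GAPDH and POLR2A normalization, fitted bidirectionally against 0.5% DMSO. Cells: HepaRG, plated 48 h then treated 48 h in serum-free induction medium, top concentration 100 uM with half-log dilutions.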

[6] = read-out: Cyclin D1 (CCND1), CCND1 (gene 595); test: LTEA_HepaRG_CCND1: Life Technologies and Expression Analysis (LTEA) Assay for Cyclin D1 (CCND1) using HepaRG (AID 2283451); settings: mRNA level, 48 h; actives raise or lower the signal;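 on AC50: TaqMan qRT-PCR transcript level normalised to ACTB GAPDH and POLR2A housekeeping genes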
Procedure, shortened: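 Expression of CCND1 was quantified by qRT-PCR on Fluidigm arrays using ACTB, GAPDH and POLR2A as reference genes. HepaRG cultures, plated 48 h beforehand, were dosed for 48 h at up to 100 uM (half-log, 8 points) in 0.5% DMSO.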

[7] = read-out: catalase (CAT), CAT (gene 847); test: LTEA_HepaRG_CAT: Life Technologies and Expression Analysis (LTEA) Assay for catalase (CAT) using HepaRG (AID 2283452); settings: mRNA level, 48 h; actives raise or lower the signal;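 on AC50: TaqMan qRT-PCR signal normalized to ACTB GAPDH and POLR2A housekeeping genes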
Procedure, shortened: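 Differentiated HepaRG cells in serum-free induction medium were dosed 48 h in duplicate, eight half-log concentrations from 100 uM in 0.5% DMSO. Transcript measured by TaqMan qRT-PCR, normalised to ACTB/GAPDH/POLR2A, fitted bidirectionally against DMSO.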

[8] = molecular target: Retinoic acid receptor RXR-alpha (Homo sapiens) (UniProt P19793); test: OT_NURR1_NURR1RXRa_0480: Odyssey Thera (OT) 8-hour HEK293T Protein Complementation Assay for Nurr1/retinoid X receptor (RXR) (AID 2283385; active means hit-call score of the fitted dose curve at least 0.9, where 1 is the maximum)
Chain of Retinoic acid receptor RXR-alpha (Homo sapiens) (P19793 whole entry, looked up, the tested form may be a part): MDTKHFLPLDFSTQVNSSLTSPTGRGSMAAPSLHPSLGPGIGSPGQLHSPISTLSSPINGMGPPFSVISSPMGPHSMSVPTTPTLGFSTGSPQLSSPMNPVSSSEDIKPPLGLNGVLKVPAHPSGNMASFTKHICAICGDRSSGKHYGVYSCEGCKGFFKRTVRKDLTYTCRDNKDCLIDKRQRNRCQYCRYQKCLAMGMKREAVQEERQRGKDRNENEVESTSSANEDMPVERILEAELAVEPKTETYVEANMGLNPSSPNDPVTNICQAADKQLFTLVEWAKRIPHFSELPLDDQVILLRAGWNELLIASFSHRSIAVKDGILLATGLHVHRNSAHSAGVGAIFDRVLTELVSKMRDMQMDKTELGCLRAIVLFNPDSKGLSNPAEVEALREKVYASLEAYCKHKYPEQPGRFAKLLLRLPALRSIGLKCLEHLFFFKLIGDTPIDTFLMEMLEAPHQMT
Procedure, shortened: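 Interaction of Nurr1 with RXRα read as reconstituted reporter fluorescence in a HEK293T fragment-complementation system, 8 h post-treatment; increase over DMSO baseline analysed.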

[9] = molecular target: Retinoic acid receptor RXR-alpha (Homo sapiens) (UniProt P19793); test: OT_NURR1_NURR1RXRa_1440: Odyssey Thera (OT) 24-hour HEK293T Protein Complementation Assay for Nurr1/retinoid X receptor (RXR) (AID 2283386; active means hit-call score of the fitted dose curve at least 0.9, where 1 is the maximum)
Procedure, shortened: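 Gain in fluorescence, fitted relative to DMSO, reflects Nurr1–RXRα association in HEK293T cells after 24 h dosing. Bait and prey are each linked to a reporter-protein fragment that reassembles on interaction.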

[10] = CEETOX_H295R_OHPREG: CeeTox H295R High-throughput Steroidogenesis Assay for OH-Pregnenolone (OHPREG) (AID 2283434); settings: actives raise or lower the signal
Procedure, shortened: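 Readout: HPLC-MS/MS of 17alpha-hydroxypregnenolone in medium after 48 h chemical exposure of H295R cells pretreated with forskolin. Values fitted bidirectionally relative to DMSO; chemicals reducing viability to 20–70% were retested after 10-fold dilution.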

[11] = CEETOX_H295R_OHPROG: CeeTox H295R High-throughput Steroidogenesis Assay for OH-Progesterone (OHPROG) (AID 2283435); settings: actives raise or lower the signal;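 on AC50: 17alpha-hydroxyprogesterone secreted into medium measured by HPLC-MS/MS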
Procedure, shortened: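 Medium steroid levels read by LC-MS/MS after 48 h chemical treatment (0.1% DMSO) of human adrenal H295R cells that had been forskolin-primed (10 uM, 48 h). Gain or loss fitted against DMSO; MTT cytotoxicity checked per well.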

[12] = CEETOX_H295R_ESTRADIOL: CeeTox H295R High-throughput Steroidogenesis Assay for Estradiol (AID 2283440); settings: actives raise or lower the signal;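 further: estradiol secreted into medium quantified by LC-MS/MS after dansyl derivatisation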
Procedure, shortened: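 Estradiol in spent medium measured by LC-MS/MS after dansyl chloride derivatisation. Forskolin-primed (10 uM, 48 h) human adrenal H295R cells received test chemical 48 h at 0.1% DMSO; concentrations lowered until MTT viability >/=70%.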

[13] = CEETOX_H295R_PROG: CeeTox H295R High-throughput Steroidogenesis Assay for Progesterone (PROG) (AID 2283442); settings: actives raise or lower the signal;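 on AC50: human H295R adrenal cells primed with 10 µM forskolin before dosing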
Procedure, shortened: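 Progesterone secreted by human H295R cells was measured by LC-MS/MS following 48 h chemical exposure at 0.1% DMSO, preceded by 48 h forskolin (10 uM) stimulation. Same-well MTT viability; cytotoxic concentrations diluted 10- or 100-fold and retested.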

[14] = read-out: Tumor necrosis factor receptor superfamily member 6 (Homo sapiens) (UniProt P25445); test: LTEA_HepaRG_FAS: Life Technologies and Expression Analysis (LTEA) Assay for Fas cell surface death receptor (FAS) using HepaRG (AID 2283447); settings: mRNA level, 48 h; actives raise or lower the signal
Procedure, shortened: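 Differentiated human HepaRG cells, pre-cultured 48 h, were exposed in duplicate for 48 h to 8-point half-log concentrations (top 100 uM, 0.5% DMSO) in serum-free induction medium; FAS mRNA measured by qRT-PCR, normalized to ACTB/GAPDH/POLR2A, bidirectional fit versus DMSO.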

[15] = read-out: Cyclin D2 (CCND2), CCND2 (gene 894); test: LTEA_HepaRG_CCND2: Life Technologies and Expression Analysis (LTEA) Assay for Cyclin D2 (CCND2) using HepaRG (AID 2283449); settings: mRNA level, 48 h; actives raise or lower the signal;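 further: CCND2 transcript measured by TaqMan qRT-PCR and normalised to three housekeeping genes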
Procedure, shortened: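 In this HepaRG study, an eight-point concentration series (max 100 uM, 0.5% DMSO) is applied for 48 h. CCND2 mRNA change is derived by qRT-PCR normalised to ACTB, GAPDH and POLR2A.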

[16] = CEETOX_H295R_11DCORT: CeeTox H295R High-throughput Steroidogenesis Assay for 11-Deoxycortisol (11DCORT) (AID 2283432); settings: actives raise or lower the signal;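 on AC50: 11-deoxycortisol secreted into the medium measured by LC-MS/MS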
Procedure, shortened: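 Human adrenal H295R cells were prestimulated with 10 uM forskolin for 48 h, then exposed to test chemical (0.1% DMSO final) for 48 h. Medium 11-deoxycortisol was quantified by MTBE extraction and HPLC-MS/MS; bidirectional fitting relative to DMSO.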

[17] = CEETOX_H295R_CORTIC: CeeTox H295R High-throughput Steroidogenesis Assay for Corticosterone (CORTIC) (AID 2283437); settings: actives raise or lower the signal;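 further: corticosterone secreted into medium quantified by mass spectrometry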
Procedure, shortened: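 Steps: seed H295R, adhere overnight; 10 uM forskolin 48 h; replace with chemical (0.1% DMSO) 48 h; extract medium with MTBE; quantify corticosterone by HPLC-MS/MS; score bidirectionally vs DMSO.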

[18] = CEETOX_H295R_CORTISOL: CeeTox H295R High-throughput Steroidogenesis Assay for Cortisol (AID 2283438); settings: actives raise or lower the signal;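 further: cortisol secreted into medium quantified by LC-MS/MS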
Procedure, shortened: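 Cortisol measured by HPLC-MS/MS after MTBE extraction of medium from H295R cells exposed 48 h to chemical (0.1% DMSO), following 48 h prestimulation with 10 uM forskolin. Viability assessed by MTT in the same wells.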

[19] = CEETOX_H295R_DOC: CeeTox H295R High-throughput Steroidogenesis Assay for DOC (AID 2283439); settings: actives raise or lower the signal
Procedure, shortened: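 11-Deoxycorticosterone quantified in medium by MTBE extraction and HPLC-MS/MS after 48 h chemical exposure (0.1% DMSO) of forskolin-primed (10 uM, 48 h) H295R cells. Same-well MTT viability; data fitted bidirectionally against DMSO.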

[20] = CEETOX_H295R_ANDR: CeeTox H295R High-throughput Steroidogenesis Assay for Androstenedione (ANDR) (AID 2283436); settings: actives raise or lower the signal
Procedure, shortened: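 Steroidogenesis in H295R adrenal cells after 48 h dosing; androstenedione quantified by LC-MS/MS, with DMSO as negative control and baseline for bidirectional curve fitting.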

Measured: AC50

Chain of Fatty acid synthase (Homo sapiens) (P49327 whole entry, looked up): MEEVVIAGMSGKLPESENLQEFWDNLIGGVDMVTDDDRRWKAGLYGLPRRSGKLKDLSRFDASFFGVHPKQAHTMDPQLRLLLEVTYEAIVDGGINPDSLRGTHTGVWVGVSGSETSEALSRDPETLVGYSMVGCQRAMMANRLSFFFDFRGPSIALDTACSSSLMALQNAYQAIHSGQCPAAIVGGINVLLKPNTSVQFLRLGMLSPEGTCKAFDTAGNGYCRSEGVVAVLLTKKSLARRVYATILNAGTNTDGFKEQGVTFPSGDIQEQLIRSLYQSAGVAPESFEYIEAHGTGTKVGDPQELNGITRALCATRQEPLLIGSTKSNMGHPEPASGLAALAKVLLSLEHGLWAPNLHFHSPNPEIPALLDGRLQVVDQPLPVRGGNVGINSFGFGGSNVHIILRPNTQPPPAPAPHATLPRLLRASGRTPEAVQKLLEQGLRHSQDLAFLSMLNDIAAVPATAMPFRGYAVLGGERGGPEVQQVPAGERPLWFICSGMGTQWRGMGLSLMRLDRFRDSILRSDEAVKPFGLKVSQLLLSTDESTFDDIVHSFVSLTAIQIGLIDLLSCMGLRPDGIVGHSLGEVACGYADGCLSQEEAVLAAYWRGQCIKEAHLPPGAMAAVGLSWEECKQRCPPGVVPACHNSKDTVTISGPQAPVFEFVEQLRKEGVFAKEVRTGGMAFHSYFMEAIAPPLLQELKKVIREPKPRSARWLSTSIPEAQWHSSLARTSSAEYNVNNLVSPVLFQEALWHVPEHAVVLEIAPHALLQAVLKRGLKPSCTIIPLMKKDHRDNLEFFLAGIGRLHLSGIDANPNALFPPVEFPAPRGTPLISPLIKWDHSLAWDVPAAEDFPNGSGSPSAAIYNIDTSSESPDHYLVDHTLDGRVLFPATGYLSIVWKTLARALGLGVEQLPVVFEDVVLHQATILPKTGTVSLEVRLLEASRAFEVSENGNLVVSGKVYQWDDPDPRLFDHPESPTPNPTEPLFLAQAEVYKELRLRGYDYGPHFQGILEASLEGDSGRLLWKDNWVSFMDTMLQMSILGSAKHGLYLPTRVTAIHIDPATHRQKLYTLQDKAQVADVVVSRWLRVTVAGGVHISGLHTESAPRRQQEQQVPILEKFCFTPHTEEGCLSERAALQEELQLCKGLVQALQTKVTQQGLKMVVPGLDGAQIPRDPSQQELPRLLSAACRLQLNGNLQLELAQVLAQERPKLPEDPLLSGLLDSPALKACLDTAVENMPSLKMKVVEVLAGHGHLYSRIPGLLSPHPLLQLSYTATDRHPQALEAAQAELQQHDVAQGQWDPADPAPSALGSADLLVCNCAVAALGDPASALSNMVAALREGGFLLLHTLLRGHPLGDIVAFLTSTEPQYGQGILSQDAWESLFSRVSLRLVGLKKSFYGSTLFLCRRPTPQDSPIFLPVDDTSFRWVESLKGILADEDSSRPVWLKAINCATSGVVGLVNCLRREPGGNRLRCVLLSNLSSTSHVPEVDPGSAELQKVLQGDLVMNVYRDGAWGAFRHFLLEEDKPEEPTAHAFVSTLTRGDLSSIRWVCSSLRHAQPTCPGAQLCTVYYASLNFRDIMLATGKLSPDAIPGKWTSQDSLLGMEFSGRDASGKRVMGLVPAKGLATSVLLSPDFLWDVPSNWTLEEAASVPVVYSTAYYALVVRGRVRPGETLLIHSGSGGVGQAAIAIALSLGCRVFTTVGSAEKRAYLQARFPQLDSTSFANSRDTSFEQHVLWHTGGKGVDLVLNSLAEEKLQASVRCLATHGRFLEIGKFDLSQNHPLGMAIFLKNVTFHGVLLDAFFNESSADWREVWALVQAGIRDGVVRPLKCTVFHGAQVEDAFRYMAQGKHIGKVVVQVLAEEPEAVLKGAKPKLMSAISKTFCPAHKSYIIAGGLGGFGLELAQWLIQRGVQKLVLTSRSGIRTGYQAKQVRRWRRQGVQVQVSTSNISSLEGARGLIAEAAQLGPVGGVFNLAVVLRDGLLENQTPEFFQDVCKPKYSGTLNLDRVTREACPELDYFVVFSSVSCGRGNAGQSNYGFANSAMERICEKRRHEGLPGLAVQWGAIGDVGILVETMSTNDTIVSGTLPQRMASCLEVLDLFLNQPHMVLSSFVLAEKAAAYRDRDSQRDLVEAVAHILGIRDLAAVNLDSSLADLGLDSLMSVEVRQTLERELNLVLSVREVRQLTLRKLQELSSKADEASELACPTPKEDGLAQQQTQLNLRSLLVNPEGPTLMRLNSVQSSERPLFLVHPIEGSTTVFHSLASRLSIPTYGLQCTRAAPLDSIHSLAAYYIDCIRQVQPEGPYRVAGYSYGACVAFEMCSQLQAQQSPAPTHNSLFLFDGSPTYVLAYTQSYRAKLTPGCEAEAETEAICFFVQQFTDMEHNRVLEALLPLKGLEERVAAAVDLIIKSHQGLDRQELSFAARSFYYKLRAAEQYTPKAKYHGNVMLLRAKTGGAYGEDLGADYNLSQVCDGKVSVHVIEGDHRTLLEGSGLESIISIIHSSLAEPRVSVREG

O=C(Nc1ccccc1)Nc1cnns1
active: [4] 72.7 µM | [6] 74.7 µM | [7] 50 µM
inactive: [1] | [2] | [3] | [5]

COP(=S)(OC)Oc1ccc([N+](=O)[O-])cc1
active: [1] 50 µM | [11] 3.28 µM | [13] 9.85 µM
inactive: [8] | [9] | [2] | [3] | [10] | [12] | [14] | [4] | [15] | [5] | [6] | [7]

CCOCN(C(=O)CCl)c1c(C)cccc1CC
active: [8] 654 nM | [4] 90.8 µM | [7] 80 µM
inactive: [8] | [9] | [2] | [3] | [15] | [5] | [6]

CCN(CC)C(=O)SCc1ccc(Cl)cc1
active: [16] 24.6 µM | [10] 19.3 µM | [19] 22.6 µM
inactive: [1] | [8] | [2] | [3] | [11] | [17] | [18] | [13] | [4] | [5] | [6] | [7]

ClC1C(Cl)C(Cl)C(Cl)C(Cl)C1Cl (stereo not drawn)
active: [10] 50 µM
inactive: [1] | [8] | [9] | [2] | [3] | [4] | [15] | [5] | [6] | [7]

CCCN(CCC)c1c([N+](=O)[O-])cc(C(F)(F)F)cc1[N+](=O)[O-]
inactive: [1] | [8] | [9] | [2] | [3] | [10] | [11] | [20] | [13] | [4] | [15] | [5] | [6] | [7]

CNC(=O)/C=C(\C)OP(=O)(OC)OC
inactive: [1] | [8] | [9] | [2] | [3] | [16] | [10] | [11] | [17] | [18] | [19] | [12] | [13] | [4] | [15] | [5] | [6] | [7]

OCCOc1ccccc1
inactive: [1] | [8] | [9] | [2] | [3] | [4] | [15] | [5] | [6] | [7]

Oc1cc(Cl)ccc1Oc1ccc(Cl)cc1Cl
inactive: [2] | [3] | [16] | [10] | [11] | [17] | [18] | [19] | [13] | [4] | [15] | [5] | [6] | [7]
active: [1] 12 µM | [8] 11.9 µM and 11.6 µM | [4] 69.9 µM | [6] 85.2 µM | [7] 90.2 µM

CC[C@H](C)[C@H]1O[C@]2(C=C[C@@H]1C)C[C@@H]1C[C@@H](C/C=C(\C)[C@@H](O[C@H]3C[C@H](OC)[C@@H](O[C@H]4C[C@H](OC)[C@@H](O)[C@H](C)O4)[C@H](C)O3)[C@@H](C)/C=C/C=C3\CO[C@@H]4[C@H](O)C(C)=C[C@@H](C(=O)O1)[C@]34O)O2 (tested in a mixture with another compound)
inactive: [8] | [9] | [2] | [3] | [16] | [10] | [11] | [17] | [18] | [19] | [13] | [6]
active: [8] 7400 nM | [9] 9.87 µM | [4] 11.4 µM | [5] 7.59 µM | [7] 10.5 µM

CC(C)N(C(=O)COc1nnc(C(F)(F)F)s1)c1ccc(F)cc1
inactive: [1] | [8] | [9] | [2] | [3] | [16] | [10] | [11] | [17] | [18] | [19] | [12] | [13] | [4] | [15] | [5] | [6]
